Assay results: PubChem BioAssay AID686978 (National Center for Advancing Translational Sciences (NCATS), 2013)
In all, about 420,000 compounds went through this assay and about 64,000 (15%) were called active. Inconclusive results (about 27%) are left out. Not all results are given here. A number with no mark means an inactive call. Calls follow the shape of the dose curve; as a rule, active = well fitted inhibition curve with a large enough effect; inconclusive = small, poorly fitted or top-dose-only effect; inactive = flat fitted curve, though single readings scatter.
% is scaled to controls: 0 for no effect and ±100 for the full control effect; potency is read from the fitted curve at half-maximal effect.

Assay: qHTS for Inhibitors of human tyrosyl-DNA phosphodiesterase 1 (TDP1): qHTS in cells in absence of CPT; also: nearly all actives have a fitted effect of over 55% in size
Conditions: DT40 Tdp1-/- hTDP1 cells, no CPT, ATP luminescence, 48 h; activity change, negative = growth inhibition: at 46.2 µM (top of the series)
Method in brief: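 Seeded 400 DT40-hTDP1 cells/well (vehicle DMSO, no 20 nM CPT); pinned compounds; ≥48 hr at 37 °C; CellTiter-Glo luminescence as viability measure.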
In the case of Cc1ccc(CCNC(=O)c2ccc3c(c2)nc2n3CCC(C)C2)cc1 (centres undefined), the “activity change, negative = growth inhibition” value is reported as -23.5%. In the case of Cc1cccnc1NC(=O)Cn1c(=O)oc2ccccc21, the “activity change, negative = growth inhibition” value is reported as 0.103%. With CC(=O)c1nnn(-c2ccc(Cl)cc2C#N)c1C the “activity change, negative = growth inhibition” value was -23.2%. With CCc1nc2ccc(C(=O)Nc3ccc(OC)c(OC)c3)cn2c1N(C)C(=O)c1cccc(OC)c1 the “activity change, negative = growth inhibition” value was -12.6%. For FC(F)(F)c1cc(C(F)(F)F)c2ccc(N3CCN(c4ccccc4)CC3)nc2n1, the “activity change, negative = growth inhibition” value was -21.5%. For CCN(CC)c1ccc(/C=N/NC(=O)CNC(=O)c2cccs2)cc1, the “activity change, negative = growth inhibition” value was -28%. In the case of Cc1ccc(C(=O)NCC2CCCO2)o1 (centres undefined), the “activity change, negative = growth inhibition” value is reported as 13%. For CCOC(=O)c1oc2ccc(S(=O)(=O)n3nc(-c4ccccc4OC)cc3N)cc2c1C, the Potency was 5.17 µM (active). For O=[N+]([O-])c1cc2ccccc2nc1-c1ccccc1, the “activity change, negative = growth inhibition” value was -22.5%. With CC12CCC(C(=O)N3CCN(c4ncccn4)CC3)(c3nc4ccccc4nc31)C2(C)C (centres undefined) the Potency was 23.1 µM (active). For O=S(=O)([N-]c1nc2ccccc2nc1-[n+]1ccc(Cc2ccccc2)cc1)c1ccc(Br)s1, the Potency was 14.6 µM (active). For C/C(=N\Nc1ccccc1)c1cccs1, the “activity change, negative = growth inhibition” value was -19.2%. With CC(C)CN(C(=O)Cn1c(=O)cnc2ccccc21)C1CCS(=O)(=O)C1 (centres undefined) the “activity change, negative = growth inhibition” value was -1.96%. With COCCCNC(NC(=O)c1ccc(C)cc1)C(Cl)(Cl)Cl (centres undefined) the Potency was 14.6 µM (active). In the case of COC(=O)c1[nH]c2ccccc2c1NS(=O)(=O)c1ccc(OC)cc1OC, the “activity change, negative = growth inhibition” value is reported as 1.01%. With CN(Cc1ccccc1)C(=O)c1cn(C)c2ccc(S(=O)(=O)N(C)C3CCCCC3)cc2c1=O the “activity change, negative = growth inhibition” value was -14.9%. For O=C(Nc1ccc2c(c1)CCC2)c1ccc(Br)s1, the “activity change, negative = growth inhibition” value was -21.1%. With Cc1ccc(C(=O)Cn2cc([N+](=O)[O-])nc2C)cc1 the “activity change, negative = growth inhibition” value was -14.6%. For CC(OC(=O)CNC(=O)c1cccc(F)c1)C(=O)NC1CCCCC1C (centres undefined), the “activity change, negative = growth inhibition” value was 3.97%. For Cc1ccc(C(=O)Nc2ccc(NC(=O)c3cccs3)cc2)c(C)c1, the “activity change, negative = growth inhibition” value was -23.5%. With COc1ccc(CN2CCC3(CCC(CNC(=O)c4ccco4)O3)CC2)cc1OC (centres undefined) the “activity change, negative = growth inhibition” value was -20%. In the case of FC(F)(F)c1cc(Nc2nc3ccccc3c3nncn23)ccc1Cl, the Potency is reported as 16.4 µM (active). For O=C(NCc1cccnc1)Nc1cccc(NC(=O)NCc2cccnc2)c1F, the “activity change, negative = growth inhibition” value was 12.9%. In the case of CCOC(=O)CNC(=O)CSc1nc2cccnc2n1CC, the “activity change, negative = growth inhibition” value is reported as -5.19%. With COc1cc(Br)cc2cc(S(=O)(=O)c3ccccc3)c(=O)oc12 the “activity change, negative = growth inhibition” value was -2.21%. In the case of COc1ccccc1CCNC(=O)c1cnccn1, the “activity change, negative = growth inhibition” value is reported as -12.8%. For CC(=O)N1c2ccc(S(=O)(=O)N3CCCC(C(=O)Nc4cccc(Cl)c4)C3)cc2CC1C (centres undefined), the Potency was 20.6 µM (active). For COc1ccc(NC(=O)N(C)C[C@@H]2OCc3cn(nn3)CCCC(=O)N([C@H](C)CO)C[C@H]2C)c(OC)c1, the “activity change, negative = growth inhibition” value was -14.2%. In the case of O=C(CN1C(=O)C2C3C=CC(C3)C2C1=O)NCCc1ccccc1Cl (centres undefined), the “activity change, negative = growth inhibition” value is reported as -9.82%.
